Pin1 inhibitor – inhibitors of human Pin1; 390,000 tested, 0.009% active; Pin1 FP peptide displacement, HiFluor488, 10 min; AID 504891; Potency, µM (titrated, usually from 115 µM), for inactives: at the highest dose activity, negative = inhibition, actives largely listed as inhibitors; active = well fitted inhibition curve with a large enough effect in the polarisation, with a control signal flat, not every such curve was filed as active; inconclusive = small, poorly fitted or top-dose-only effect, or effect the other way, or a change in a side signal; inactive = no such curve, though single readings can be large or run the other way; the % refers to the polarisation; note: potency is the fitted concentration of half-maximal effect; % is set by controls: 0 for no effect and ±100 for the full control effect
Target sequence (Q13526 whole entry, looked up): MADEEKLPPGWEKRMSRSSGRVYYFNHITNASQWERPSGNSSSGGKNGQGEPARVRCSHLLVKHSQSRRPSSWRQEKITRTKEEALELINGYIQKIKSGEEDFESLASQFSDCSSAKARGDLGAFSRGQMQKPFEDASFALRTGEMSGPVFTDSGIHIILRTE
FEN1 inhibitor – inhibitors of human flap endonuclease 1. 390,000 tested, 0.35% active. Potency, µM (doses to about 114 µM), without a hit: top-dose activity change, negative = inhibition, actives largely listed as inhibitors. AID 588795. Recombinant FEN1 flap cleavage, fluorescence, 15 min. P39748; note: potency is the fitted concentration of half-maximal effect; % is set by controls: 0 for no effect and ±100 for the full control effect; nearly all actives have a fitted effect of over 65% in size
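Nuclease activity of 10 nM FEN1 was measured after 15 min of room-temperature exposure to titrated compounds, by adding 50 nM flap substrate and reading plates at 0 and 15 min.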
Tb PGK inh – blocks T. brucei phosphoglycerate kinase | P07378 | PGK/GAPDH coupled, Kinase-Glo luminescence, 60 min | Potency, µM (series often up to 57.5 µM), for inactives: at the top dose activity change, negative = inhibition, usual class: inhibitors | 380,000 tested, 0.043% active | AID 602233; note: potency is the fitted concentration of half-maximal effect; % is set by controls: 0 for no effect and ±100 for the full control effect; nearly all actives have a fitted effect of over 60% in size
Target sequence (P07378 whole entry, looked up): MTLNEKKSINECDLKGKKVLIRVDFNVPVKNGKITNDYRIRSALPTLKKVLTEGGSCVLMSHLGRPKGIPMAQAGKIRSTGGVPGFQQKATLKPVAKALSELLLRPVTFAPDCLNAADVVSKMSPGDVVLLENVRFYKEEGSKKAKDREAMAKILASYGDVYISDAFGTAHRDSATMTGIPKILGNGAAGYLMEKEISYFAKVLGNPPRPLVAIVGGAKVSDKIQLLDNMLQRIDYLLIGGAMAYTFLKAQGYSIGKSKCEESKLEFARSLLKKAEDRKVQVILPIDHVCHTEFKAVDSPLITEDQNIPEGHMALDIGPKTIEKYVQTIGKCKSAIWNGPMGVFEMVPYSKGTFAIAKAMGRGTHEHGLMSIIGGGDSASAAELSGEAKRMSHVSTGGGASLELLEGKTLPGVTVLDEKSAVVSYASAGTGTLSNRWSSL
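Luminescent ATP detection (Kinase-Glo Plus) follows a 60-minute room-temperature incubation, with wells lacking PGK as controls. Buffer: 100 mM TEA (pH 7.6), 5 mM MgCl2, 0.01% Tween-20. Coupling enzyme GAPDH (100 nM final) supplies unstable 1,3-BPG in-well.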
WRN inhibitor – WRN helicase (human) inhibition | Q14191 | WRN helicase unwinding, fluorescent forked duplex, kinetic | Potency, µM (top dose mostly 114 µM), without a hit: at the highest dose activity change, negative = inhibition, actives largely listed as inhibitors | 360,000 tested, 0.46% active | AID 651768; note: potency is the fitted concentration of half-maximal effect; % is set by controls: 0 for no effect and ±100 for the full control effect; nearly all actives have a fitted effect of over 55% in size
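Screening of the MLSMR collection measured strand separation of a quenched forked DNA duplex (100 nM) by 20 nM WRN with 2 mM ATP, all final. Compounds were preincubated with enzyme 15 min at room temperature.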
GRP78 ERSR act – induces the endoplasmic reticulum stress response in human glioma cells. U87-MG GRP78 promoter luciferase reporter, 16 h. AID 602332. 420,000 tested, 0.02% active. Potency, µM, for inactives: at the highest dose activation, actives largely listed as activators; note: potency is the fitted concentration of half-maximal effect; series mostly up to about 76 µM; % of control where 0% means no effect; nearly all actives have a fitted effect of over 35% in size
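ERSR induction read as luciferase luminescence (Bright-Glo, 10 min at room temperature) in stably transfected human U87-MG glioma cells exposed to compounds for 16 h, using GRP78 as sensor.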
PI5P4K alpha inh – inhibitors of human PI5P4K alpha | PI5P4Kalpha enzyme, ADP-Glo luminescence, 60 min; stronger effect = lower value | 330,000 tested, 1.2% active | max response, % | AID 652105 | P48426; active = max response of -50% or lower; inconclusive = between -30% and -50%; inactive = -30% or higher; note: value at the top dose of about 77 µM; % is set by controls: 0 for no effect and ±100 for the full control effect
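ADP-Glo luminescence end-point read after a 60 min room-temperature kinase reaction of PI5P4Kalpha plus substrate, initiated with ATP at 5 microM final. Buffer: 0.038 M HEPES pH 7.4, EGTA, 0.1% CHAPS, 5% DMSO.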
The depositor's hits bear a star; i = inactive; ? = inconclusive; . = not tested or not shown; [ ] = another dose, or the depositor's remark. Sampled rows, rich in hits. Any-hit rate of the full collection: about 1.3%. Unless noted, calls come from the whole dose curve; as a rule, active = well fitted curve in the direction sought with a large enough effect; inconclusive = small, poorly fitted or top-dose-only effect, or another doubt; inactive = no such curve, though single readings can be large; an effect the other way counts as inactive or inconclusive.

SMILES	Pin1 inhibitor	FEN1 inhibitor	Tb PGK inh	WRN inhibitor	GRP78 ERSR act	PI5P4K alpha inh
Cc1ccccc1-c1csc2ncnc(Sc3nnnn3C)c12	7%	.	.	.	.	.
CC(C)NC(=O)[C@@H]1C[C@@H](Sc2ccccn2)CN1C1CCN(C)CC1	.	.	.	.	-3%	.
COc1cc(/C=C2/C(=N)N3C(=NC2=O)SN=C3S(C)(=O)=O)ccc1OC(=O)c1ccco1	55%	?	1%	-17%[11.6 µM]	-1%	-66*
CCCn1c(/N=C/c2ccccc2O)nc2ccccc21	-8%	7%	-7%	-8%	-4%	1
O=C(N/N=C/c1cc(Cl)cc([N+](=O)[O-])c1O)c1cc(-c2ccccn2)nc2ccccc12	-7%	10%	-11%	-17%	-4%	-62*
N#CC1=C2SCN(Cc3ccccc3)CN2C(=O)CC1c1ccccc1F (stereo not given)	6%	?	2%	-3%	-3%	-77*
Cc1ncc2c(c1CNC(=O)c1ccc3c(c1)OCO3)CCN(C(=O)C1Cc3ccccc3O1)C2 (stereo not given)	.	.	.	.	-3%	.
Cc1ccc(NC(=O)Cc2ccc(Cl)cc2)cc1S(=O)(=O)N1CCCCCC1	42%	-13%	-12%	-12%	-6%	7
Cc1ccc(N[S+](=O)([O-])c2cc3c(cc2CCc2ccccc2)NC(=O)CO3)cc1C	1%	.	.	.	.	.
Cc1occc1C(=O)NCc1cccc(CNC(=O)c2ccoc2C)c1	.	?	?	40µM*	-5%	-53*
Cc1ccc(Nc2nn3c(=O)c4ccccc4nc3s2)cc1C	4%	.	.	.	.	.
O=C1/C(=C/c2ccccc2O)SC(=S)N1Cc1cccnc1	9%	13%	2%	-3%	0%	-51*
c1cc2cc(CNc3nc(NCC4CC4)nc4ccsc34)ccc2o1	.	.	.	-1%	-4%	?
CN=c1nc(-c2ccccc2)n(-c2ccccc2)s1	1%	?	-2%	4%	-15%	-86*
CCOc1cc(/C=C2\SC(=Nc3ccc(CC)cc3)NC2=O)ccc1OCC(=O)O	.	?	?	?	-7%	-91*
C=CCn1c(SCC(=O)c2ccc(O)c(O)c2)nnc1-c1cccc(Cl)c1	?	-14%	-25%	18µM*	4%	-15
Cc1cc(NS(=O)(=O)c2ccc(NC(=O)Cc3cccs3)cc2)no1	3%	-1%	1%	-6%	-2%	.
O=C1NC(=S)SC1=Cc1ccccc1Cl	0%	-9%	-3%	-34%	5%	-79*
Cc1ccc(/C=C2/C(=O)c3ccc(C(=O)O)cc3C2=O)o1	?	25µM*	?	13µM*	1%	-62*
CN(C)CCOC1=Cc2ccccc2Sc2ccc(Cl)cc21	.	.	.	.	-4%	.
COc1ccc(CN2CCOc3ccc(C(O)c4cccnc4)cc3C2)c(F)c1 (stereo not given)	.	.	.	.	-2%	.
O=C1OC2(c3cc(I)c(O)c(I)c3Oc3c2cc(I)c(O)c3I)c2c(Cl)c(Cl)c(Cl)c(Cl)c21	.	.	.	.	-10%	.
CCN(Cc1ccncc1)Cc1ccc2c(c1)CN(C(=O)c1ccc(OC)cc1)CCO2	.	.	.	.	-3%	.
O=C1/C(=C/c2ccccn2)SC(=S)N1Nc1ncc(C(F)(F)F)cc1Cl	1%	-4%	2%	-14%	-2%	-66*
CC(=O)Nc1cccc(S(=O)(=O)N2CCN(S(=O)(=O)c3ccc4c(c3)OCCO4)CC2)c1	1%	.	.	.	.	.
SMILES	Pin1 inhibitor	FEN1 inhibitor	Tb PGK inh	WRN inhibitor	GRP78 ERSR act	PI5P4K alpha inh
O=C1NN(c2ccccc2)C(=O)/C1=C/c1coc2ccccc2c1=O	?	0%	-5%	?	1%	-64*
O=C(CSc1ccsc1[N+](=O)[O-])Nc1cccc(F)c1	?	?	-29%	?	-4%	-77*
NS(=O)(=O)c1ccc(CCNC(=O)CSc2ccsc2[N+](=O)[O-])cc1	?	0%	-11%	-8%[11.6 µM]	-2%	-67*
CC/C=C\C/C=C\C/C=C\CCCCCCCC(=O)O	?	-17%	-3%	18µM*	-1%	?
COc1cc(/C=C2\C(=N)N3N=CSC3=NC2=O)cc(Br)c1OC(=O)c1ccco1	34%	-4%	.	-5%	3%	-81*
CSc1ccc(-c2sc(Nc3ccccc3)n[n+]2-c2ccccc2)cc1	17%	22µM*	4%	20%	-2%	-53*
COC(=O)c1cc(CNC(=O)c2ccncc2)cc(NC(=O)c2ccccc2Cl)c1	.	.	.	.	-3%	.
COc1cccc(Nc2ccccc2C(=O)O)c1	0%	-1%	4%	-17%	7%	-27
Oc1ccc(/C=N/NC(=S)Nc2cccnc2)c(O)c1O	?	4.5µM*	-10%	10µM*	-1%	-96*
Cc1c(C(=O)O)cccc1-c1ccc(/C=C2/NC(=O)N(c3ccccc3)C2=O)o1	4%	3%	-3%	-19%	1%	1
COc1cc(=O)n2c(c1C(=O)NCc1ccco1)CCN(Cc1ccc3ccccc3c1)CC2	.	.	.	.	-5%	.
O=C(Nc1ccc(-c2n[nH]c(=S)o2)cc1)c1ccccc1Br	-4%	-4%	-7%	-1%	0%	-57*
Cc1ccc(-c2ccc(CN3C(C)C(=O)N(Cc4cn(Cc5ccco5)nn4)CCS3(=O)=O)cc2)cc1 (stereo not given)	.	.	-3%	-9%	0%	-1
CC1=NN(c2ccccc2)C(=O)/C1=C/C=C/c1ccccc1	6%	-19%	i	-16%[11.6 µM]	-1%	7
Cn1c(=S)[nH]c2[nH]c(=O)cnc2c1=O	-1%	-2%	3%	-10%	-3%	-52*
COc1ccc(/C=C2\C(=O)ON=C2c2ccccc2)cc1OC	3%	-1%	-8%	-9%	-13%	-62*
CC(C)Cn1c(=S)[nH]c2cc(C(=O)O)ccc2c1=O	0%	7%	-1%	1%	-3%	-59*
Fc1ccc(C2=CC(c3ccco3)n3ncnc3N2)cc1 (stereo not given)	?	1%	-1%	-13%	-3%	9
Cc1ccc(/C=C/C(=O)OCC(=O)c2ccc3c(c2)NC(=O)CO3)o1	17%	-16%	-14%	-6%	-3%	-14
COc1ccccc1-c1ccc(C(=O)N(C)CC2COCCO2)c(N2CCN(c3ccccc3F)CC2)n1 (stereo not given)	.	.	.	.	0%	.
CCOc1ccc2noc3c2c1C(=O)c1ccccc1-3	5%	-7%	-9%	3%	-6%	-1
N#Cc1c(N2CCN(c3ccc(F)cc3)CC2)nc(N)c2c(N)nc3c(c12)CC(=O)N3C1CC1	6%	-11%	0%	-13%	-8%	-50*
